An excerpt weighted towards active compounds, which were near 19% of everything screened.
DT40 TDP1 no CPT = qHTS for Inhibitors of human tyrosyl-DNA phosphodiesterase 1 (TDP1): qHTS in cells in absence of CPT | DT40 Tdp1-/- hTDP1 cells, no CPT, ATP luminescence, 48 h | Potency, µM (series often up to 46.2 µM), without a hit: at the top dose activity change, negative = growth inhibition, actives largely listed as inhibitors | 15% of 420,000 active | AID 686978, 2013; note: nearly all actives have a fitted effect of over 55% in size
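Camptothecin absent (DMSO only). Human TDP1-complemented DT40 knockout cells, 400 cells/well, 37 °C for minimum 48 hr; ATP measured via CellTiter-Glo, 30 min dark incubation, luminescence.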
KB-V1 cytotox = qHTS assay for MDR1-selective chemotherapeutics: Primary screen using the drug-selected MDR subline cells KB-V1; KB-V1 MDR cells viability, CellTiter-Glo, 72 h; Potency, µM (titrated, usually from 46.1 µM), hits mostly cytotoxic; 3.4% of 400,000 active; AID 1347076, 2019; note: nearly all actives have a fitted effect of over 60% in size
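Cells of the MDR subline KB-V1 are plated, dosed with compound at multiple concentrations, and incubated 72 h at 37 degrees C; CellTiter-Glo is then added and luminescence read after 10 min.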
HT1080NT lethal = qHTS for induction of synthetic lethality in tumor cells producing 2HG: qHTS for the HT-1080-NT fibrosarcoma cell line; HT-1080-NT fibrosarcoma viability, CellTiter-Glo ATP luminescence, 48 h; Potency, µM (series often up to 46.1 µM), without a hit: top-dose activity, negative = less viability, most hits filed as cytotoxic; 1.6% of 360,000 active; AID 686970, 2013;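 note: NT is the 2HG producing partner of a matched IDH1 knockdown line; 0% = DMSO-treated cells and -100% = media-only wells without cells; nearly all actives have a fitted effect of over 55% in size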
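Viability of the 2HG-overproducing fibrosarcoma line after 48 hours of compound exposure at 37 degrees C was determined by luminescence with CellTiter-Glo, and concentration-effect curves were then fitted and categorized.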
TDP1 cell CPT = qHTS for Inhibitors of human tyrosyl-DNA phosphodiesterase 1 (TDP1): qHTS in cells in presence of CPT | chicken DT40 Tdp1-/-;hTDP1 cells + 20 nM CPT, ATP luminescence, 48 h | Potency, µM (series often up to 46.2 µM), for the others: at the top dose activity change, negative = growth inhibition, usual class: inhibitors | 12% of 420,000 active | AID 686979, 2013; note: nearly all actives have a fitted effect of over 55% in size
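Chicken DT40 Tdp1-/- cells stably complemented with human TDP1 were seeded at 400 cells/well in medium containing 20 nM camptothecin, exposed to pin-transferred compounds, and grown at 37 °C for at least 48 hr. Viability was read as ATP luminescence.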
KB-3-1 tox = qHTS assay for MDR1-selective chemotherapeutics: Primary screen using the parental adenocarcinoma cell KB-3-1; Potency, µM (titrated, usually from 46.1 µM), most hits filed as cytotoxic; KB-3-1 viability, CellTiter-Glo ATP luminescence, 72 h; AID 1347075, 2019; 1.4% of 400,000 active; note: nearly all actives have a fitted effect of over 60% in size
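Parental KB-3-1 adenocarcinoma cells in phenol-red-free DMEM with 10% FBS were pin-treated with compounds at several concentrations, incubated 72 h at 37 °C, and viability read by CellTiter-Glo luminescence; concentration-effect curves were fitted after normalization.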
HT1080 IDH1KD tx = qHTS for induction of synthetic lethality in tumor cells producing 2HG: qHTS for the HT-1080-IDH1KD cell line; HT-1080 IDH1 knockdown viability, ATP luminescence, 48 h; Potency, µM (series often up to 46.1 µM), without a hit: at the highest dose activity, negative = toxicity, most hits filed as cytotoxic; 2% of 360,000 active; AID 686971, 2013;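 note: 0% = DMSO wells and -100% = cell-free medium wells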
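IDH1KD HT-1080 cells, 750/well, RPMI + 5% FBS; compound pinned after 2 h settling; 48 h, 37 °C; CellTiter-Glo luminescence; % activity normalised to DMSO and no-cell wells; curves fitted, classed by r2 and efficacy.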
Numbers without * were called inactive; i = inactive; u = inconclusive; x = no result given. Calls come from the whole dose curve; as a rule, active = well fitted curve in the direction sought with a large enough effect; inconclusive = small, poorly fitted or top-dose-only effect, or another doubt; inactive = no such curve, though single readings can be large; an effect the other way counts as inactive or inconclusive. Unless noted, % is set by controls: 0 for no effect and ±100 for the full control effect; potency is the fitted concentration of half-maximal effect.

SMILES | DT40 TDP1 no CPT | KB-V1 cytotox | HT1080NT lethal | TDP1 cell CPT | KB-3-1 tox | HT1080 IDH1KD tx
Cc1cccc(C)c1-n1nnnc1C(c1ccnc2ccccc12)N1CCCC1 (stereo unspecified) | u | u | 1% | u | i | -3%
Cc1nc(-c2ccc(S(=O)(=O)N3CCCCCC3)cc2)cs1 | u | i | -17% | u | i | -19%
CSc1nc2c([nH]1)c(=S)n(C)c(=O)n2C | 5.2µM* | i | 2% | 5.8µM* | i | -3%
COc1ccc(C(CC(=O)Nc2ccc(C)cn2)N2Cc3ccccc3C2=O)cc1OC (stereo unspecified) | u | i | x | -22% | i | x
CCOC(=O)c1cnc(SCC(=O)Nc2cc(C(F)(F)F)ccc2N2CCOCC2)nc1N | -11% | i | u | -25% | i | u
CS(=O)(=O)N(CC(=O)Nc1ccc2c(c1)OCO2)c1ccc(Cl)cc1 | -18% | 23µM* | -3% | 6% | i | -1%
CCN(CC)CCNCC1C(=O)O[C@@H]2C[C@@]3(C)CCC[C@H](C)C3=C[C@H]12 (stereo partly specified) | 13µM* | u | u | u | u | 16µM*
CC[n+]1c(/C=C/c2c[nH]c3ccccc23)ccc2cc(C)ccc21 | 1.2µM* | i | 29µM* | 1.2µM* | 9.2µM* | 18µM*
CCCCn1c(SCC(=O)c2ccccc2)nc2c(sc3ccccc32)c1=O | -16% | i | x | -12% | i | x
Cc1cc(NCC2CCCCC2)nc2ccccc12 | 23µM* | 9.2µM* | u | u | i | 7.3µM*
CN(CC(=O)NCCCN1CCOCC1)S(=O)(=O)c1cc(Cl)ccc1Cl | -3% | x | -2% | 7% | x | 21%
O=C(CCNC(=O)c1ccco1)Nc1ccccc1N1CCOCC1 | -24% | i | 9% | -8% | i | 20%
COc1ccc(-c2cnnn2-c2ccc(NC(=O)c3ccc(S(=O)(=O)N4CCCCC4)cc3)cc2)cc1OC | 12µM* | i | -9% | 21µM* | i | -15%
O=C(C1Cc2ccccc2CN1S(=O)(=O)c1ccccc1[N+](=O)[O-])N1CCOCC1 (stereo unspecified) | u | x | 18% | 21µM* | x | -2%
CCN(CCCNC(=O)Cn1ncc2c3ccccc3n(C)c2c1=O)c1cccc(C)c1 | u | i | x | u | i | x
CN(C)S(=O)(=O)n1cc(/C=C(\NC(=O)c2ccccc2)C(=O)N2CCCCC2)c2ccccc21 | 18µM* | i | 2% | 23µM* | i | 0%
Oc1ccc(/C=N/Nc2nccnc2Cl)cc1 | u | u | 16µM* | u | 16µM* | 26µM*
COc1cccc(CN(C)S(=O)(=O)c2c(C)noc2C)c1OC | -22% | i | 2% | -22% | i | 8%
Cc1ccc(CS/C(Nc2ccccc2C)=C(\C#N)C(=O)NCc2ccco2)c(C)c1 | u | 15µM* | -10% | u | u | -14%
O=C(Nc1ccccc1C(=O)O)c1cccc(F)c1 | -6% | i | 12% | -3% | i | 18%
CC(=O)c1c(C)oc2c(Cl)cc(NS(=O)(=O)c3cc(C)c(C)cc3C)cc12 | u | i | x | -22% | i | x
CCCn1c(N)c(N(CCOC)C(=O)c2ccccc2F)c(=O)[nH]c1=O | -4% | i | 27% | 12% | i | 22%
CC(=O)c1c(N2CCCCC2)nc(=S)n(Cc2ccccc2)c1C | u | i | 1% | 26µM* | u | -24%
CCc1ccc(NC(=O)NCCc2c(C)nn(C)c2C)cc1 | u | i | x | -5% | i | x
Cc1cc(CNCCN(C)C)c(C)n1-c1cc(S(=O)(=O)N2CCOCC2)ccc1N1CCCC1 | 16µM* | i | -13% | u | i | -20%
SMILES | DT40 TDP1 no CPT | KB-V1 cytotox | HT1080NT lethal | TDP1 cell CPT | KB-3-1 tox | HT1080 IDH1KD tx
CCOC(=O)C1(C)CCCCCN1C(=O)c1ccc(N(C)C)cc1 (stereo unspecified) | 21µM* | i | 21% | u | i | 13%
COc1ccc(C(=O)n2nc(-c3cccnc3)nc2NCc2ccccc2)cc1OC | u | i | x | -24% | i | x
Fc1ccc(Cn2cc(C(=S)N3CCOCC3)c3ccccc32)cc1 | u | i | -1% | u | i | -3%
COc1ccc(-c2[nH]ncc2/C=C(/C#N)C(=O)NC2CCCCCC2)cc1 | 18µM* | i | 18µM* | u | u | u
COC(=O)c1c(N)[nH]c(C(=O)c2ccccc2)c1-c1ccc(Br)cc1 | u | u | 7% | 16µM* | i | -28%
Cc1ccc(-c2nnc(NC(=O)CCS(=O)(=O)c3ccccc3)o2)c(C)c1 | -16% | i | -16% | -18% | i | -10%
O=[N+]([O-])c1cccc(/C=N/Nc2ccccn2)c1 | 1% | i | 17% | 8% | i | 14%
CCC1Nc2ncnc(N3CCc4ccccc4C3)c2N(Cc2ccc(Cl)cc2)C1=O (stereo unspecified) | u | i | -21% | 21µM* | u | -13%
O=C(COc1ccc(Cl)cc1)OCc1cc(=O)n2nc(C3CCCCC3)sc2n1 | -23% | u | x | -3% | i | x
CCOc1ccccc1NC(=O)CN1C(=O)CC(c2ccc(C)c(C)c2)=Nc2ccccc21 | -14% | i | x | -6% | i | x
O=C(Nc1ccc(Cn2cccn2)cc1)c1ccc(COc2cccc(Br)c2)cc1 | u | 9.2µM* | -15% | -24% | 0.73µM* | u

Screening results: PubChem BioAssay, National Center for Advancing Translational Sciences (NCATS)
